Data reported in PubChem BioAssay AID504941 (Broad Institute, 2011).
Out of some 1,200 compounds screened, about 170 (14%) were called active. How the calls were made is not given here. A selection follows. Results with a measured potency or affinity are listed apart.

test: twin-arginine translocation blockade, bacterial reporter – cherry-pick, set 2, plate reader, dose response (AID 504941); conditions: E. coli Tat transport reporter; series mostly up to 38 µM; activity change, negative = inhibition: at the top concentration

Activity change, negative = inhibition, inactive:
Cc1onc(C(=O)NCc2ccc(F)cc2)c1[N+](=O)[O-] -1.08%
O=C(CCC1CCCCC1)NCCN1CCOCC1 -15.1%
COCCCN=C(c1ccco1)n1c(=S)nc(-c2ccco2)n(CCCOC)c1=S 3.59%
O=C(CN1CCC(c2nc3ccccc3s2)CC1)NCc1cccs1 12.7%
O=C(Nc1ccc(C(=O)O)cc1)/C(=C\C=C\c1ccccc1)NC(=O)c1ccccc1Br -14.1%
O=C(Nc1cc(S(=O)(=O)N2CCOCC2)ccc1N1CCCC1)c1ccc(Cl)cc1 2.62%
Cc1cc(Oc2nc3c(C)cccn3c(=O)c2/C=C(\C#N)S(=O)(=O)c2ccc(Cl)cc2)ccc1Cl 2.58%
CCOC(=O)C1=C(C)Nc2ncnn2C1c1cc(Br)ccc1F (stereo not given) 5.94%
COc1ccc(NC(=O)C2CCN(Cc3cnn(-c4ccccc4)c3-n3cccc3)CC2)cc1OC 21%
Cc1ccn(C(=O)c2ccc(NC(=O)C3CC3)cc2)n1 -12.2%
O=C(CSc1cccc2cccnc12)N/N=C/c1ccncc1 35.7%
Clc1ccccc1CSc1nnc(-c2cccnc2)n1Cc1ccco1 -3.85%
CCN(CC)CC(=O)Nc1ccc(C)cc1C(=O)c1ccccc1 6.54%
COc1ccccc1NC(=O)NCCCCc1ccccc1 -5.9%
COc1ccc(CCNCC(O)COc2c(C)cccc2C)cc1OC (stereo not given) 2.06%
COCCNc1nc(N)c([N+](=O)[O-])c(NCC2CCCO2)n1 (stereo not given) -13.9%
CCOC(=O)c1sc(-c2ccccc2)cc1NC(=O)Nc1ccc([N+](=O)[O-])cc1 12.2%
O=C1c2cccc3cccc(c23)C(=O)N1CC1CCN(CC(O)COc2ccc3ccccc3c2)CC1 (stereo not given) 5.9%
Cc1cccc(OCC(O)Cn2c(=N)n(CCN3CCOCC3)c3ccccc32)c1 (stereo not given) -7%
COC(=O)COc1cccc(NC(=O)c2cccc(C)c2)c1 -3.33%
CCCc1[nH]nc2c1C(c1ccc(OC(=O)c3ccco3)cc1)C(C#N)=C(N)O2 (stereo not given) 1.36%
O=C1c2ccccc2NC(c2ccc(Cl)cc2Cl)N1O (stereo not given) 58.2%
CCOc1cc(/C=N/NC(=O)C(=O)NCc2cccnc2)ccc1O -1.14%
S=c1[nH]nc(-c2cccnc2)n1C1CCCCC1 0.199%
O=S(=O)(NC1CCCCC1)c1ccc(Cl)s1 6.67%
CCC(C)OC1OC(CO)C(O)C(O)C1NC(C)=O (stereo not given) 0.148%
C[C@@H]1C(c2ccc(F)cc2)=NN(c2ccccc2)[C@H]1C(=O)N1CCOC1=O 12.3%
CCN(CC)S(=O)(=O)N1CCC(C(=O)NC2CCCC2)CC1 1.37%
O=C(Nc1ccccc1F)C1CCN(C(=O)Cc2ccccc2)CC1 -21.2%
CCOc1cc(C(=O)N2CCCN(C)CC2)cc(OCC)c1OCC 17.2%
